# Source: PubChem BioAssay
# Values without a mark were called inactive. For part of these data: Entries with a potency or affinity are not part of this list. Calls of active or inactive are those of the source. Unless noted, how the calls were made is not given here.
# Key:
# [1] = antimalarial activity against Dd2 strain (AID 2302;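 active means growth inhibition above 50% at the single 2 µM test dose, taken to imply half-maximal potency below 2 µM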;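 further: 0% = DMSO untreated growth and 100% = chloroquine plus artemisinin killed control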); details: P. falciparum Dd2 in RBCs, LDH growth readout, 72 h; at 2 µM; hits give high values
# [2] = human hepatoma cell viability loss – ATP luminescence, cytotoxicity control for P. falciparum antimalarial project, primary screen (AID 2303;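 active means inhibition above 50%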;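 further: 0% = DMSO wells and 100% = digitonin-killed cells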); details: HepG2 viability, 24-48 h, at 10 µM, hits give high values
# [3] = molecular target: L-lactate dehydrogenase (Plasmodium falciparum (isolate CDC / Honduras)) (UniProt Q27743); assay: PfLDH activity inhibition – cell lysate, 3D7 strain, counter-screen for P. falciparum growth inhibition project (AID 2304);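 further: 0% = vehicle and 100% = reference inhibitor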; details: P. falciparum 3D7 crude extract, LDH APAD/NBT absorbance; at 2 µM; hits give high values
# [4] = inhibition of 3D7 malaria parasite growth – strain 3D7 (AID 2306);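 further: 0% = DMSO wells and 100% = chloroquine plus artemisinin control wells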; details: P. falciparum 3D7 erythrocytic growth, LDH absorbance, 72 h; at 2 µM; hits give high values
# [5] = molecular target: Calcium-dependent protein kinase 1 (Plasmodium falciparum (isolate 3D7)) (UniProt P62344); assay: PfCDPK1 kinase inhibitors, biochemical, TCAMS library (AID 1159585; cut-off not given, nearly all actives have IC50 up to about 0.98 µM;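 further: inhibitors leave more ATP so luminescence rises with inhibition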); details: recombinant PfCDPK1, Kinase-Glo ATP depletion luminescence
# [6] = molecular target: Plasmodium falciparum protein kinase 6 (PK6, PF3D7_1337100) (UniProt Q8IDW1); assay: PfPK6 kinase inhibitors, biochemical, TCAMS library (AID 1159586); details: recombinant PfPK6, Kinase-Glo ATP depletion luminescence
# [7] = molecular target: Protein kinase 7 (PK7), Plasmodium falciparum 3D7 (PF3D7_0213400) (UniProt Q7YTF7); assay: inhibition of Plasmodium PK7 catalytic activity – biochemical, TCAMS antimalarial set, Kinase-Glo luminescence (AID 1159587); details: recombinant PfPK7, Kinase-Glo ATP depletion luminescence
# [8] = molecular target: Calcium-dependent protein kinase 4 (Plasmodium falciparum (isolate 3D7)) (UniProt Q8IBS5); assay: PfCDPK4 kinase inhibitors, biochemical, TCAMS library (AID 1159588; cut-off not given, nearly all actives have IC50 up to about 0.91 µM); details: recombinant PfCDPK4, Kinase-Glo ATP depletion luminescence
# Chain of Calcium-dependent protein kinase 4 (Plasmodium falciparum (isolate 3D7)) (Q8IBS5 whole entry, looked up): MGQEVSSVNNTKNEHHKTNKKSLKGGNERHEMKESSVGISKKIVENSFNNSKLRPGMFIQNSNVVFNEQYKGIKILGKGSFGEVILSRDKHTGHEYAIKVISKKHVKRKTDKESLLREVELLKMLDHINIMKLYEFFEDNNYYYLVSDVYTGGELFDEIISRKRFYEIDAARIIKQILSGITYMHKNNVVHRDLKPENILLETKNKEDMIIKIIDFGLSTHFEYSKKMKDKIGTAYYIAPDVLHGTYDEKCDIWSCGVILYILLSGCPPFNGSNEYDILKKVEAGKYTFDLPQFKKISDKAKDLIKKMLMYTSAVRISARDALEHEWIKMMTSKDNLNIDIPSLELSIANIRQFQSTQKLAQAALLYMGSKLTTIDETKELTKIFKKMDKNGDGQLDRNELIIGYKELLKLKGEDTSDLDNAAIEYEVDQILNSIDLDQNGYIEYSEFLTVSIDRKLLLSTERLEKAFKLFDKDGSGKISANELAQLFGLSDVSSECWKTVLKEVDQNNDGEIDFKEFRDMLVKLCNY
# Chain of Plasmodium falciparum protein kinase 6 (PK6, PF3D7_1337100) (Q8IDW1 1-305): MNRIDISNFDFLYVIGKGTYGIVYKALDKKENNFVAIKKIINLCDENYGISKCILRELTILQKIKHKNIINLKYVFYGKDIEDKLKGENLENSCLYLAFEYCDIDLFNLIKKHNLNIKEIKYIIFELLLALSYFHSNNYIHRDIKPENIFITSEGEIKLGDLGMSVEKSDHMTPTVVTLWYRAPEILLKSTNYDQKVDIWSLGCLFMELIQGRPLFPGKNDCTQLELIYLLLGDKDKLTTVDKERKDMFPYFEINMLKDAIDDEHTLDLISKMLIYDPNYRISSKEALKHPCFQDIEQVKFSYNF
# Chain of L-lactate dehydrogenase (Plasmodium falciparum (isolate CDC / Honduras)) (Q27743 whole entry, looked up): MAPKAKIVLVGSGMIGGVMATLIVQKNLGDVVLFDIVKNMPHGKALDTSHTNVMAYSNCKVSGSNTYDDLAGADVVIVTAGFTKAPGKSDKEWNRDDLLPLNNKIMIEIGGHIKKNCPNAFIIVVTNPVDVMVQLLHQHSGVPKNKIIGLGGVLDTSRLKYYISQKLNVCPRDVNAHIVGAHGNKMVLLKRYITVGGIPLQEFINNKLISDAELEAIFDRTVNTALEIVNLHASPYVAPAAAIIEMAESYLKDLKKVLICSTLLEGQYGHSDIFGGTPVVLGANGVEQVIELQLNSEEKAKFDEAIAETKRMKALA
# Chain of Protein kinase 7 (PK7), Plasmodium falciparum 3D7 (PF3D7_0213400) (Q7YTF7 1-343): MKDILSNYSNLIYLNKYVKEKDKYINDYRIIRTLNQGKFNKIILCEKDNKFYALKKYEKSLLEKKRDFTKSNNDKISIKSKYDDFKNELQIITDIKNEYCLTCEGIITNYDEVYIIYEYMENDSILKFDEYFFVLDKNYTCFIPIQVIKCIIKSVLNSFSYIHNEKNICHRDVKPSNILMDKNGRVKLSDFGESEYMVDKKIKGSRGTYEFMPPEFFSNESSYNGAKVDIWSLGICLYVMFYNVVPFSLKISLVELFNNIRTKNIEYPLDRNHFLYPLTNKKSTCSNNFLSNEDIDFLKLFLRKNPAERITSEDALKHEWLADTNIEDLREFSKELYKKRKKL
# Chain of Calcium-dependent protein kinase 1 (Plasmodium falciparum (isolate 3D7)) (P62344 whole entry, looked up): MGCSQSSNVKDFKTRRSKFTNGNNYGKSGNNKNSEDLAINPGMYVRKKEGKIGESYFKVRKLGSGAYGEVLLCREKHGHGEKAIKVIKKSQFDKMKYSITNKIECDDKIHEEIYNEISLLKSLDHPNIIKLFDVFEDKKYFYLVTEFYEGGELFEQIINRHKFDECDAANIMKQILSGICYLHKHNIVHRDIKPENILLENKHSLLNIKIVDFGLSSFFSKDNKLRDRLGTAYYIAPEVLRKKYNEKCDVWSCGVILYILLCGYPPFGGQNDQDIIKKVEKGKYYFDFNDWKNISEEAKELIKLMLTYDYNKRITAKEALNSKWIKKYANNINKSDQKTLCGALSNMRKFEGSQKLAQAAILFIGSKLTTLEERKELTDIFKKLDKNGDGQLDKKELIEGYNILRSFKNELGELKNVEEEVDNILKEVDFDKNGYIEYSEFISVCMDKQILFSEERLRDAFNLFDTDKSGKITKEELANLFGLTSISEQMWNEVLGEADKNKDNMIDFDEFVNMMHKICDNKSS
Structure (SMILES),growth inhibition [1],inhibition [2],inhibition [3],growth inhibition [4],outcome [5],outcome [6],outcome [7],outcome [8]
COc1ccc(CCN(C)CCOc2ccc(NC(=O)c3cc(SC)cc4c(=O)c5ccccc5[nH]c34)cc2)cc1OC,44%,7%,0%,87% (active),inactive,inactive,inactive,inactive
O=C(Nc1cc(F)cc(F)c1)N1CCOC(CCN2CCC(c3ccccc3)CC2)(c2ccc(Cl)c(Cl)c2)C1 (configuration not stated),69% (active),31%,0%,91% (active),inactive,inactive,inactive,inactive
Cn1c(CN2CCC(N3CCc4cc(NC(=O)c5ccco5)ccc43)C2)cc2ccccc21 (configuration not stated),92% (active),-1%,-3%,91% (active),inactive,inactive,inactive,inactive
CCCCOc1ccc(-c2nc3ccccc3[nH]2)cc1,82% (active),21%,-1%,86% (active),inactive,inactive,inactive,inactive
Cc1cccc(NC(c2cccs2)c2c(NC(=O)c3ccccc3)sc(C)c2C)n1 (configuration not stated),80% (active),-8%,1%,88% (active),inactive,inactive,inactive,inactive
O=[N+]([O-])c1ccc(NC(=NCCOc2ccccc2)Nc2ccccc2Br)c(O)c1,70% (active),6%,-9%,88% (active),inactive,inactive,inactive,inactive
COc1ccc2oc(=O)c(C#N)c(O)c2c1,-4%,-2%,2%,99% (active),inactive,inactive,inactive,inactive
CN(C)c1ccc(C=Cc2ccc3ccccc3n2)c(Cl)c1,95% (active),59% (active),1%,94% (active),inactive,inactive,inactive,inactive
O=c1cc(NCCCNCc2sc(Br)c(Br)c2Br)[nH]c2ccccc12,38%,0%,5%,90% (active),inactive,inactive,inactive,inactive
Cc1cccc2[nH]c(-c3ccc(-c4ccc(CN5CCN(C6CCN(C)CC6)CC5)cc4)cc3)nc12,100% (active),99% (active),-5%,100% (active),inactive,inactive,inactive,inactive
CC(=O)Nc1cc(C(=O)Nc2cccc(-c3cccc(-c4nc5c(C)cccc5[nH]4)c3)c2)ccc1C,62% (active),25%,1%,100% (active),inactive,inactive,inactive,inactive
COc1ccc2nccc(N3CCCN(CCNS(=O)(=O)c4ccc5c(c4)NC(=O)CS5)CC3)c2n1,15%,-2%,-9%,97% (active),inactive,inactive,inactive,inactive
O=[N+]([O-])c1cccc(NC(=S)N2CCCN(Cc3ccc(C(F)(F)F)cc3)CC2)c1,49%,11%,0%,90% (active),inactive,inactive,inactive,inactive
O=C(Cc1ccccc1)NC(c1ccco1)c1cc(Cl)c2cccnc2c1O (configuration not stated),93% (active),44%,-1%,89% (active),inactive,inactive,inactive,inactive
Cc1cc(OCC2CCN(c3ncc(C(=O)NC4CC4)cc3Cl)CC2)ccc1F,96% (active),16%,5%,96% (active),inactive,inactive,inactive,inactive
CCN(CC)CCN(Cc1ccc(-c2ccc(C(F)(F)F)cc2)cc1)C(=O)Cn1c(CCc2ccccc2F)nc(=O)c2ccccc21,54% (active),39%,-1%,95% (active),inactive,inactive,inactive,inactive
CNC(=O)COC(=O)c1c2c(nc3ccccc13)C(=Cc1ccc3c(c1)OCO3)CCC2,36%,7%,-2%,83% (active),inactive,inactive,inactive,inactive
CCN(CC)CCN(Cc1ccc(-c2ccc(C(F)(F)F)cc2)cc1)C(=O)Cn1c(CCc2cccc(F)c2F)nc(=O)c2sccc21,70% (active),70% (active),6%,96% (active),inactive,inactive,inactive,inactive
O=C(Nc1cc(C(F)(F)F)cc(C(F)(F)F)c1)Nc1cc(C(F)(F)F)cc(C(F)(F)F)c1,101% (active),5%,-7%,97% (active),inactive,inactive,inactive,inactive
COc1ccc(NC(=O)c2ccc(Br)c(C)c2)cc1N1CCN(CCCc2c[nH]c3ccccc23)CC1,64% (active),21%,0%,102% (active),inactive,inactive,inactive,inactive

Structure (SMILES),growth inhibition [1],inhibition [2],inhibition [3],growth inhibition [4],outcome [5],outcome [6],outcome [7],outcome [8]
CCC(C)(C)c1ccc(Oc2ccc(NC(=O)Nc3ccc(Cl)c(Cl)c3)cc2)cc1,97% (active),13%,-1%,98% (active),inactive,inactive,inactive,inactive
Cc1cc(N[C@@H](CC(C)C)C(=O)NCc2cccs2)nc(NCCc2cccs2)n1,13%,-3%,-4%,92% (active),inactive,inactive,inactive,inactive
O=C(Nc1cccc([N+](=O)[O-])c1)Nc1cccc(C(F)(F)F)c1,81% (active),0%,-8%,92% (active),inactive,inactive,inactive,inactive
Cc1cc(F)ccc1[C@H]1CNCCN1C(=O)N(C)C(C)(C)c1cc(C(F)(F)F)cc(C(F)(F)F)c1,100% (active),24%,-4%,101% (active),inactive,inactive,inactive,inactive
CC(C)c1cc(C(=O)N[C@@H](Cc2ccccc2)[C@H](O)CNC2CCCCC2)cc(N2CCCC2=O)c1,98% (active),-11%,5%,101% (active),inactive,inactive,inactive,inactive
Cn1c(Nc2cc(C(C)(C)C)on2)nc2cc(Nc3ccnc(Nc4cccc(S(=O)(=O)N5CCOCC5)c4)n3)ccc21,96% (active),32%,5%,101% (active),inactive,inactive,inactive,inactive
Clc1ccc(C2CCN(CCCOc3ccc4c(c3)CCNCC4)CC2)cc1,28%,93% (active),-8%,98% (active),inactive,inactive,inactive,inactive
CC(C)(C)c1ccc(CNC(=O)c2ccc(CNC3CCC(N)CC3)s2)cc1 (configuration not stated),10%,41%,4%,100% (active),inactive,inactive,inactive,inactive
C#CCN(Cc1cc2c(=O)[nH]c(N)nc2cc1C)c1ccc(C(=O)N[C@@H](CCC(=O)O)C(=O)O)cc1,74% (active),28%,-1%,92% (active),inactive,inactive,inactive,inactive
O=C(CN1CCN(C(=O)c2ccco2)CC1)Nc1ccc(Br)cc1Cl,79% (active),10%,-6%,88% (active),inactive,inactive,inactive,inactive
CCNC(=O)NC1CCN(Cc2c(-c3cccs3)nc3ccccc3c2C(=O)N[C@@H](C)C2CCCCC2)CC1,96% (active),-1%,-2%,95% (active),inactive,inactive,inactive,inactive
OC[C@H]1CCCN1CC#Cc1cc2c(Nc3ccc(OCc4cccc(F)c4)c(Cl)c3)ncnc2s1,6%,13%,-2%,89% (active),inactive,inactive,inactive,inactive
CC(C)CN(C)c1ncnc2c1nc(-c1cncc(C#N)c1)n2CCNCc1ccccc1,2%,4%,0%,86% (active),inactive,inactive,inactive,inactive
Cc1cc(OCCCN2CCC(NS(=O)(=O)c3ccc(Cl)c(Cl)c3)CC2)c2ccccc2n1,35%,11%,1%,96% (active),inactive,inactive,inactive,inactive
Oc1ccccc1CNCC12CC3CC(CC(C3)C1)C2,99% (active),-4%,5%,98% (active),inactive,inactive,inactive,inactive
CNCCNCc1ccc(-c2ccc(-c3nc4c(C)cccc4[nH]3)cc2)cc1,79% (active),19%,-5%,96% (active),inactive,inactive,inactive,inactive
Cc1cnc(CNCc2ccc(S(=O)(=O)Nc3ccc(Oc4cccc(Cl)c4)cc3)cc2)cn1,-1%,4%,7%,97% (active),inactive,inactive,inactive,inactive
O=C(C1CCCC1)N1CCOC(CCN2CCC(c3ccccc3)CC2)(c2ccc(Cl)c(Cl)c2)C1 (configuration not stated),77% (active),16%,0%,88% (active),inactive,inactive,inactive,inactive
CCC1N=C(N)N=C(N)N1OCc1cccc2ccccc12 (configuration not stated),1%,66% (active),-4%,93% (active),inactive,inactive,inactive,inactive
